# Test results from PubChem BioAssay (NCI).
# Compounds without any hit were thinned out: in the full panel of roughly 83,000, 20% have a hit.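 Method: cells in 96-well plates; compound added at one concentration; 48 h incubation; percent growth measured; values under 10 scored active.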 A number with no mark means an inactive call. Activity calls are given as the source filed them.
# System: MDA-MB-468 breast
# Assay: NCI-60 one-dose screen, 48 h (100 = growth as untreated, 0 = no growth, -100 = all killed)
# Details: 10 µM unless noted
row,SMILES,growth
1,CC(C)(C)c1ccc(CCO)cc1,124%
2,Nc1c(C(=O)Nc2ccccc2C(F)(F)F)sc2nc3c(cc12)CCC3,104%
3,CCOC(=O)c1cc2c(n1Cc1cc(OC)c(OC)c(OC)c1)-c1oncc1CCC2,15.7%
4,COc1cccc(NC(=O)c2sc3nc(C)c(C(=O)c4ccccc4)cc3c2N)c1,62.1%
5,C1=CC2=CC=C3C=CC=C4C(c5nc6c7ccccc7c7ccccc7c6[nH]5)=CC(=C1)C2C34 (stereo unspecified),21.9%
6,COc1ccc(OC)c(Nc2nc(-c3c(C)nc4sccn34)cs2)c1,24.5%
7,C#CCn1cc(/C=N/Nc2nc(-c3ccc(Br)cc3)cs2)c2ccccc21,105%
8,O=C(CCc1nnc2sc(-c3ccc(Cl)cc3Cl)nn12)c1nc2ccccc2[nH]1,-56.2% (active)
9,CC1(C)CC(=O)NC1=O,100%
10,COc1ccc(Nc2cc(C)nc(N3CCN(c4ccnc5cc(Cl)ccc45)CC3)n2)cc1,21.7%
11,CCOC(=O)C(O)C(O)(c1ccccc1)c1ccccc1 (stereo unspecified),115%
12,O=C(Nc1ccc2c(c1)C(=O)c1ccccc1-2)c1ccccc1,85.6%
13,Cc1nn(-c2ccccc2)c2nc(C)n(-c3ccc(Br)cc3)c(=O)c12,-5.99% (active)
14,CCc1nnc(NC(=O)c2ccoc2COc2ccccc2)s1,52.7%
15,CCOC(=O)c1cc(/C(=N\O)c2cc(OC)c(OC)c(OC)c2)n2cc(C)cc(C)c12,15.8%
16,COc1cc([C@@H](CCO)C[C@H](C)c2ccc3ccccc3c2)cc(OC)c1OC,17.2%
